Test results reported in PubChem BioAssay.
Activity calls are given as the source filed them. Cut-off read from the data, not from the text of the source, unless noted: active = inhibition above about 80%; inactive = the rest.

Tests used:
[1] = viability loss with induced miR-34 in A549 – imaging, A549 dox-inducible miR-34, nuclei and caspase counts, primary screen (AID 1347080;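 active = compounds whose cell count with miR-34 switched on is under 0.7 times the count with it off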); details: A549 miR-34 inducible, Hoechst nuclei count, 48 h
[2] = MELAS cybrid and Rieske KO viability enhancers – cell-based, MELAS cybrids, Rieske KO mouse fibroblasts, CellTiter-Glo, primary screen (AID 1508586;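 active = mean z-score across replicates of 1.96 or higher in either the MELAS or the Rieske mutant cell line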;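 note: z relative to plate mean and SD of compound and empty wells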); details: low glucose
[3] = growth inhibition, single agent or in combination, cell-based, chromothripsis tumors, cisplatin or BGB combos (AID 1671449); details: LFS_MB_P medulloblastoma cells;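 note: cells exposed for 96 hours; 0% = vehicle DMSO and 100% = killing by high DMSO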
[4] = growth inhibition, single agent and combos, cell-based, chromothripsis tumors, cisplatin or BGB combos (AID 1671450); details: HDN33 neuroblastoma cells, stronger effect = higher value;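 note: cells exposed to compound for four days; 0% = vehicle DMSO and 100% = cell killing by high DMSO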
[5] = growth inhibition, single agents and combos, ICB984, cell-based, cisplatin or BGB combos, synergistic combos for chromothripsis tumors (AID 1671451; call rule not given here;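 note: cells exposed for 96 hours before readout; 0% = vehicle DMSO and 100% = killing by high DMSO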); details: ICB984 medulloblastoma cells, drug combinations, stronger effect = higher value
[6] = growth inhibition, single agents and combos, LFS_MB_1R, cell-based, cisplatin or BGB combos, synergistic combos for chromothripsis tumors (AID 1671452); details: LFS_MB_1R medulloblastoma cells, stronger effect = higher value;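 note: cells exposed for 96 hours before readout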
[7] = growth inhibition, single agents and combos, HTB85, cell-based, BGB or cisplatin IC20 combos, synergistic combos for chromothripsis tumors (AID 1671453); details: HTB85 osteosarcoma cells, drug combinations, stronger effect = higher value;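 note: cells exposed for 96 hours before readout; 0% = vehicle DMSO and 100% = high DMSO killing control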
[8] = growth inhibition, single agents and combos, CRL2098, cell-based, BGB or cisplatin IC20 combos, synergistic combos for chromothripsis tumors (AID 1671454); details: CRL2098 osteosarcoma cells, drug combinations, stronger effect = higher value;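 note: cells exposed for 96 h before readout; 0% = vehicle DMSO and 100% = killing by high DMSO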
[9] = growth inhibition, single agents and combos, HD-MB03, cell-based, BGB or cisplatin IC20 combos, synergistic combos for chromothripsis tumors (AID 1671455; in the data active = inhibition above about 83%;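 note: 0% = vehicle DMSO and 100% = high DMSO as cytotoxic control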); details: HD-MB03 medulloblastoma cells, stronger effect = higher value
[10] = growth inhibition, single agents and combos, UWB1.289, cell-based, BGB or cisplatin combos, synergistic combos for chromothripsis tumors (AID 1671456); details: UWB1.289 ovarian carcinoma cells, stronger effect = higher value;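 note: cells exposed to compound for four days; 0% = vehicle DMSO and 100% = killing by high DMSO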
[11] = growth inhibition, single agents and combos, LFS_MB_2R, cell-based, cisplatin combos, synergistic combos for chromothripsis tumors (AID 1671457); details: LFS_MB_2R medulloblastoma cells, stronger effect = higher value;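 note: cells exposed to compound for four days before readout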
[12] = growth inhibition, MDA-MB-436, cell-based, BGB or cisplatin combos, synergistic combos for chromothripsis tumors (AID 1671458; call rule not given here;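 note: cells exposed for 96 hours; 0% = vehicle DMSO and 100% = killing by high DMSO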); details: MDA-MB-436 breast carcinoma growth inhibition, drug combinations, stronger effect = higher value
[13] = UWB1.289_BRCA1 ovarian cancer growth, cell-based, BGB or cisplatin combinations (AID 1671459); details: UWB1.289 BRCA1 ovarian carcinoma, drug combinations, stronger effect = higher value
[14] = drug combination toxicity in non-malignant astrocytes – cell-based, BGB or cisplatin IC20 combos, cytotoxicity control for chromothriptic childhood tumor combination screen (AID 1671460); details: Human astrocytes, viability inhibition, drug combinations, at 0.5 µM, stronger effect = higher value;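 note: cells exposed to compounds for 96 hours before viability readout; 0% = vehicle and 100% = killing control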
[15] = BT084 cell growth, single and combined drugs, ICGC_MB145, cisplatin and BGB IC40 combos (AID 1671461); details: BT084 medulloblastoma cells, drug combinations, stronger effect = higher value;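 note: cells exposed to drugs for 96 hours; 0% = vehicle DMSO and 100% = high DMSO full killing control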
[16] = RCMB18 cell growth, single agent and combined, cisplatin and BGB IC40 combos (AID 1671462); details: RCMB18 medulloblastoma cells, stronger effect = higher value;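 note: cells exposed to compound for four days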
[17] = CRL1545 cell growth, single agent and combined, cisplatin and BGB IC20 combos (AID 1671464); details: CRL1545 osteosarcoma cells, stronger effect = higher value;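 note: cells exposed to compound for 96 hours before readout; 0% = vehicle DMSO and 100% = high DMSO killing control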
[18] = measured here: combination with BGB IC40, at 0.05 µM
[19] = measured here: with BGB IC20 combination, at 0.5 µM
[20] = measured here: with cisplatin IC20 combination, at 0.5 µM
[21] = measured here: combination with cisplatin, at 0.5 µM
[22] = measured here: combination with cisplatin, at 5 µM

**Q.** With CC(C)(C#N)c1ccc(N2C(=O)OCc3cnc4ccc(-c5cnc6ccccc6c5)cc4c32)cc1 as the compound, how does the fold change ([1]; stronger effect = lower value, cell number ratio, induced over uninduced) read?
**A.** 0.956 (inactive)

**Q.** And the fold change ([1]; measured here: relative caspase fold change +Dox/-Dox)?
**A.** 0.673

**Q.** And the cell count ([1]; measured here: total cells with miR-34 induction, stronger effect = lower value)?
**A.** 2510

**Q.** What about the cell count ([1]; measured here: total cells without miR-34 induction) of the same compound?
**A.** 2620

**Q.** And the z-score ([2]; MELAS cybrid survival, CellTiter-Glo 48 h, stronger effect = higher value)?
**A.** 3.99 (active)

**Q.** And the z-score ([2]; Rieske KO mouse fibroblast survival, CellTiter-Glo 72 h)?
**A.** 2.98

**Q.** What about the inhibition ([3]; at 0.5 µM, stronger effect = higher value) of the same compound?
**A.** -21.4% (inactive)

**Q.** What about the inhibition ([3]; measured here: combination with BGB IC20, at 0.005 µM) of the same compound?
**A.** -11.2%

**Q.** What about the inhibition ([3]; measured here: combination with BGB IC40, at 0.005 µM) of the same compound?
**A.** -17%

**Q.** What about the inhibition [3, 18] of the same compound?
**A.** -37.9%

**Q.** What about the inhibition ([3]; measured here: combination with cisplatin, at 0.5 µM, stronger effect = higher value) of the same compound?
**A.** -37.5%

**Q.** And the inhibition ([3]; measured here: combination with cisplatin, at 5 µM, stronger effect = higher value)?
**A.** -27.3%

**Q.** What about the inhibition ([4]; BGB combo, at 5 µM) of the same compound?
**A.** 20.7%

**Q.** And the inhibition ([4]; at 0.5 µM)?
**A.** 3.13% (inactive)

**Q.** And the inhibition ([4]; cisplatin combo, at 5 µM)?
**A.** 12.1%

**Q.** What about the inhibition [4, 19] of the same compound?
**A.** 34.2%

**Q.** What about the inhibition [4, 20] of the same compound?
**A.** -10.9%

**Q.** And the inhibition ([4]; single agent, at 5 µM)?
**A.** 52.2%

**Q.** What about the inhibition ([5]; BGB IC20 combo, at 0.005 µM) of the same compound?
**A.** -18.4%

**Q.** And the inhibition ([5]; BGB IC40 combo, at 0.005 µM)?
**A.** -8.9%

**Q.** What about the inhibition ([5]; BGB IC40 combo, at 0.05 µM) of the same compound?
**A.** 30.5%

**Q.** And the inhibition ([5]; at 0.5 µM)?
**A.** -29.7% (inactive)

**Q.** What about the inhibition ([5]; cisplatin combo, at 0.05 µM) of the same compound?
**A.** 28.5%

**Q.** And the inhibition ([5]; cisplatin combo, at 0.5 µM)?
**A.** -15.5%

**Q.** And the inhibition ([5]; cisplatin combo, at 5 µM)?
**A.** -36.2%

**Q.** And the inhibition ([5]; measured here: 5 uM single agent, at 5 µM)?
**A.** -21.9%

**Q.** And the inhibition ([6]; at 0.5 µM)?
**A.** -13.4% (inactive)

**Q.** What about the inhibition [6, 18] of the same compound?
**A.** -7.9%

**Q.** And the inhibition [6, 21]?
**A.** -39.8%

**Q.** What about the inhibition [6, 22] of the same compound?
**A.** 24%

**Q.** And the inhibition ([7]; at 0.5 µM)?
**A.** 3.37% (inactive)

**Q.** And the inhibition ([7]; measured here: with BGB IC20, at 0.5 µM)?
**A.** 2.55%

**Q.** And the inhibition ([7]; measured here: with BGB IC20, at 5 µM)?
**A.** 14.5%

**Q.** And the inhibition ([7]; measured here: with cisplatin IC20, at 0.5 µM)?
**A.** -23.6%

**Q.** And the inhibition ([7]; measured here: with cisplatin IC20, at 5 µM)?
**A.** 28.2%

**Q.** What about the inhibition ([7]; single agent, at 5 µM) of the same compound?
**A.** -10.2%

**Q.** What about the inhibition ([8]; at 0.5 µM) of the same compound?
**A.** -42.5% (inactive)

**Q.** What about the inhibition ([8]; measured here: combination with BGB at IC20, at 0.5 µM) of the same compound?
**A.** -42.2%

**Q.** And the inhibition ([8]; measured here: combination with cisplatin at IC20, at 0.5 µM)?
**A.** -56.5%

**Q.** And the inhibition ([9]; at 0.5 µM)?
**A.** -11.6% (inactive)

**Q.** What about the inhibition ([9]; measured here: combo with BGB at IC20, at 0.5 µM) of the same compound?
**A.** -14.5%

**Q.** And the inhibition ([9]; measured here: combo with cisplatin at IC20, at 0.5 µM)?
**A.** -8.16%

**Q.** What about the inhibition ([10]; at 0.5 µM) of the same compound?
**A.** 5.6% (inactive)

**Q.** And the inhibition ([10]; measured here: inhibition with BGB combination, at 0.05 µM)?
**A.** -17%

**Q.** What about the inhibition ([10]; measured here: inhibition with cisplatin combination, at 0.05 µM) of the same compound?
**A.** -6.61%

**Q.** And the inhibition ([11]; at 0.5 µM)?
**A.** -11.6% (inactive)

**Q.** What about the inhibition [11, 21] of the same compound?
**A.** -16.8%

**Q.** And the inhibition [11, 22]?
**A.** -39.1%

**Q.** And the inhibition ([12]; at 0.5 µM)?
**A.** -25% (inactive)

**Q.** And the inhibition ([12]; measured here: BGB combination, at 0.5 µM)?
**A.** -28.5%

**Q.** What about the inhibition ([12]; measured here: BGB combination, at 5 µM) of the same compound?
**A.** -0.266%

**Q.** And the inhibition ([12]; measured here: cisplatin combination, at 0.5 µM)?
**A.** -29.7%

**Q.** What about the inhibition ([12]; measured here: cisplatin combination, at 5 µM) of the same compound?
**A.** -3.36%

**Q.** And the inhibition ([13]; BGB combination, concentration series, at 5 µM)?
**A.** 53.9%

**Q.** What about the inhibition ([13]; at 0.5 µM) of the same compound?
**A.** 6.07% (inactive)

**Q.** What about the inhibition ([13]; cisplatin combination, concentration series, at 5 µM) of the same compound?
**A.** 99.8%

**Q.** And the inhibition [14]?
**A.** -4.16% (inactive)

**Q.** And the inhibition ([14]; measured here: combo with BGB IC20)?
**A.** -12.4%

**Q.** What about the inhibition ([14]; measured here: combo with cisplatin IC20) of the same compound?
**A.** -5.44%

**Q.** What about the inhibition ([15]; at 0.5 µM) of the same compound?
**A.** -28.9% (inactive)

**Q.** What about the inhibition ([15]; cisplatin combination, at 0.5 µM) of the same compound?
**A.** -2.27%

**Q.** What about the inhibition ([15]; cisplatin combination, at 5 µM) of the same compound?
**A.** 60.4%

**Q.** What about the inhibition ([15]; measured here: BGB IC40 combination 0.05 uM, at 0.05 µM) of the same compound?
**A.** -35.6%

**Q.** What about the inhibition ([15]; single agent, at 5 µM) of the same compound?
**A.** 4.04%

**Q.** And the inhibition ([16]; at 0.5 µM)?
**A.** -2.14% (inactive)

**Q.** What about the inhibition ([16]; cisplatin combo, at 5 µM) of the same compound?
**A.** 20.5%

**Q.** And the inhibition ([16]; measured here: BGB IC40 combination, at 0.05 µM)?
**A.** -35.7%

**Q.** What about the inhibition [16, 21] of the same compound?
**A.** 7.95%

**Q.** And the inhibition ([16]; single agent, at 5 µM)?
**A.** 19.4%

**Q.** What about the inhibition ([17]; at 0.5 µM) of the same compound?
**A.** 0.16% (inactive)

**Q.** And the inhibition [17, 19]?
**A.** -15%

**Q.** And the inhibition [17, 20]?
**A.** 5.66%

**Q.** And the inhibition ([17]; single agent, at 0.05 µM)?
**A.** -4.01%

**Q.** And the inhibition ([17]; single agent, at 5 µM)?
**A.** 26.5%
